Active and inactive are the calls of the source. Unless noted, the rule behind the calls is not given here.
Experiments:
[1] = anti-His antibody binders, primary screen, artefact control for SMM control protein annotation, biochemical, small-molecule microarray, 635 nm fluorescence (AID 1128); conditions: anti-His Alexa647 antibody binding, higher = more signal;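 note: score merges feature fluorescence with signal-to-noise for each printed compound spot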
[2] = test system: Human papillomavirus type 1a E7 protein (residues 1-88); experiment: HPV1a E7 small-molecule binders, primary screen, biochemical, small-molecule microarray, residues 1-88, 635 nm (AID 1129); conditions: small-molecule microarray binding, fluorescence 635 nm; higher = more signal
[3] = target: Focal adhesion kinase 1 (Homo sapiens) (UniProt Q05397); experiment: small-molecule microarray binders of FAK, primary screen, biochemical, 635/667 nm fluorescence, BSA, DTT (AID 1130); conditions: PTK2 binding, 635 nm fluorescence, higher = more signal;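 note: composite of spot emission at 667 nm and signal to noise over triplicate slides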
[4] = test system: Fibrinogen (Alexa647-labelled); experiment: fibrinogen binders on compound microarrays, profiling panel, artefact control for SMM control-protein annotation, biochemical, small-molecule microarray, 635/667 nm fluorescence (AID 1131); conditions: fibrinogen-A647 binding fluorescence, higher = more signal;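 note: z-score merges 667 nm fluorescence with per-spot signal-to-noise over triplicate slides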
[5] = target: Follistatin (Homo sapiens) (UniProt P19883); experiment: follistatin binders on small-molecule microarrays, primary screen, biochemical, small-molecule microarray, 635/667 nm fluorescence (AID 1132); conditions: FST binding, 635 nm fluorescence, higher = more signal
[6] = target: Fibroblast growth factor 2 (Homo sapiens) (UniProt P09038); experiment: FGF2 binders on small-molecule microarrays, primary screen, biochemical, small-molecule microarray, 635/667 nm fluorescence (AID 1133); conditions: small-molecule microarray binding, FGF2, fluorescence 635/667; higher = more signal
[7] = mitochondrial membrane potential change in A549 cells, profiling panel, cell-based, JC-1 fluorescence, basal, 24 h, 100 nL (AID 1138); conditions: higher = more signal;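 note: A549 lung adenocarcinoma cells under basal conditions with no added stimulus; test concentration not given here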
Lefty1 = Lefty1 binders on small-molecule microarrays, primary screen, biochemical, small-molecule microarray, 635/667 nm fluorescence (AID 1139); conditions: small-molecule microarray binding, fluorescence 635/667; higher = more signal
[8] = test system: wheat germ agglutinin (Triticum aestivum), Alexa647-labelled; experiment: wheat germ agglutinin binders on compound microarrays, profiling panel, artefact control for SMM control-protein annotation, biochemical, small-molecule microarray, 635/667 nm fluorescence (AID 1140); conditions: WGA-A647 binding, 635 nm fluorescence, higher = more signal;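 note: score merges 667 nm feature emission with signal to noise over triplicate slides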
[9] = target: Luciferin 4-monooxygenase (Photinus pyralis) (UniProt P08659); experiment: firefly luciferase enzyme inhibitors, primary screen, biochemical, luminescence, purified enzyme, 2006 set (AID 1141); conditions: SteadyGlo luminescence, 30 min, higher = more signal, called active from +8 up or from −8 down;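 note: cell-free assay with purified firefly luciferase at 100 ng per well in PBS; test concentration not given here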
[10] = test system: Wnt5a (protein binding on small-molecule microarray); experiment: Wnt5a binders on small-molecule microarray, primary screen, biophysical, 635/667 nm fluorescence (AID 1142); conditions: 635 nm fluorescence, higher = more signal;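 note: fluorescence read at 667 nm with signal to noise per printed feature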
[11] = cell viability in Huh7 cells, primary screen, cytotoxicity control for HCV replication inhibitor project, CellTiter-Glo luminescence, basal, 48 h (AID 1143); conditions: Huh7 HCV replicon, higher = more signal, called active from +8 up or from −8 down;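 note: Huh7 hepatoma cells carrying a hepatitis C replication reporter with no stimulus; test concentration not given here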
[12] = P. aeruginosa biofilm formation inhibitors, primary screen, PAO1 strain, BacTiter-Glo luminescence, LB-PBS (AID 1144); conditions: 12 h, higher = more signal
[13] = CREB reporter modulators without forskolin, primary screen, cell-based, PC12, CRE-LacZ reporter, unstimulated (AID 1145); conditions: no forskolin, luminescence, 4.5 h, higher = more signal, called active from +8 up or from −8 down
[14] = CREB reporter modulators under forskolin, primary screen, cell-based, PC12, CRE-LacZ reporter, forskolin-stimulated (AID 1146); conditions: luminescence, 4.5 h, higher = more signal, called active from +8 up or from −8 down;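 note: PC12 cells with 6xCRE LacZ reporter stimulated by forskolin 10 µM; beta-galactosidase reporter signal reflecting CREB driven transcription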
[15] = target: Streptavidin (Streptomyces avidinii) (UniProt P22629); experiment: streptavidin binders on small-molecule microarray, primary screen, artefact control for SMM compound annotation, biophysical, 635/667 nm fluorescence (AID 1147); conditions: streptavidin binding, higher = more signal;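 note: signal reflects streptavidin binding to arrayed compounds as a control protein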
[16] = small-molecule binders of probe aInhba, primary screen, biochemical, small-molecule microarray, 635/667 nm fluorescence (AID 1148); conditions: higher = more signal;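 note: score merges 667nm spot fluorescence with signal-to-noise for antibody binding to printed compounds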
Torsin-1A (Homo sapiens) [17] = target: Torsin-1A (Homo sapiens) (UniProt O14656); experiment: torsin A binders from cell lysate, primary screen, small-molecule microarray, wild-type, 635/667 nm (AID 1149); conditions: COS7 hTOR1A-WT lysate, 635 nm fluorescence, higher = more signal
Torsin-1A (Homo sapiens) [18] = target: Torsin-1A (Homo sapiens) (UniProt O14656); experiment: small-molecule binders of mutant TOR1A in lysate, primary screen, cell lysate, small-molecule microarray, COS7 lysate, 635/667 nm fluorescence (AID 1150); conditions: COS7 hTOR1A mutant lysate, 635 nm fluorescence, higher = more signal;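 note: score pools 667 nm emission and signal to noise measuring lysate protein binding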
[19] = test system: Sonic hedgehog protein (Shh); experiment: small-molecule binders of Shh protein, primary screen, biochemical, small-molecule microarray, 635/667 nm fluorescence (AID 1151); conditions: small-molecule microarray binding, 635 nm fluorescence; higher = more signal;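 note: Shh protein binding to compounds spotted on small-molecule microarray slides; score combines spot fluorescence intensity with signal-to-noise across triplicate slides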

Chain of Streptavidin (Streptomyces avidinii) (P22629 whole entry, looked up): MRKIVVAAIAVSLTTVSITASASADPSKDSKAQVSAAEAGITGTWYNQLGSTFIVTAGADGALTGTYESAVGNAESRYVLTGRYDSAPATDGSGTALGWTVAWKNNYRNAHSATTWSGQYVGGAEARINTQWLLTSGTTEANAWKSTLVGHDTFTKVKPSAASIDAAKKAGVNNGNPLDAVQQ
Chain of Focal adhesion kinase 1 (Homo sapiens) (Q05397 whole entry, looked up): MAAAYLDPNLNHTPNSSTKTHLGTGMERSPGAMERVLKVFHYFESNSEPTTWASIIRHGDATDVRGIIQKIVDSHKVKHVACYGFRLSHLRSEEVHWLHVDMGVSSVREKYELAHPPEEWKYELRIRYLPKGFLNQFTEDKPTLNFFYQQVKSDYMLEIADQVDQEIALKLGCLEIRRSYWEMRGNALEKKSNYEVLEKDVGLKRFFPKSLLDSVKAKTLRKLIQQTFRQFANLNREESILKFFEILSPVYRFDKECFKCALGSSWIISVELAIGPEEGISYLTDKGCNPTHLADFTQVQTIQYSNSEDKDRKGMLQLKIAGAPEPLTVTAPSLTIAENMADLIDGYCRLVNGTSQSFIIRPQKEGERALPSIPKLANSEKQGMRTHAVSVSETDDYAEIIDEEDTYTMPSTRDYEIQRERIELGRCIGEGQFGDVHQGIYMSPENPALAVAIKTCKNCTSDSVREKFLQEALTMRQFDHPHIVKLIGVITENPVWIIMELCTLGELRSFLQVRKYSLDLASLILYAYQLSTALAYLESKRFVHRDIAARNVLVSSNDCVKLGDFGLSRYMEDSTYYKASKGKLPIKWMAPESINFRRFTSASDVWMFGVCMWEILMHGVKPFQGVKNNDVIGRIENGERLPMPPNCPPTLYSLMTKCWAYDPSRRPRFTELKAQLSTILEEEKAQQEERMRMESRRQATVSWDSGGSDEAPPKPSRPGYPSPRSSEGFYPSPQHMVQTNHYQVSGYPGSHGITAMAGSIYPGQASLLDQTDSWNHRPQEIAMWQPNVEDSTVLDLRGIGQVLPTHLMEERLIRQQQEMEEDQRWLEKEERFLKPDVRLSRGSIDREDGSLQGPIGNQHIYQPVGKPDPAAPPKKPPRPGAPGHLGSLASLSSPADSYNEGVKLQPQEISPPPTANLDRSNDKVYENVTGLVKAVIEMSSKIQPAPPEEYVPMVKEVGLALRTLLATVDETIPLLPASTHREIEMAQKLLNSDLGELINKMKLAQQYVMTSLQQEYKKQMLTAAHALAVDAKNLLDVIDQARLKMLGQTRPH
Chain of Torsin-1A (Homo sapiens) (O14656 whole entry, looked up): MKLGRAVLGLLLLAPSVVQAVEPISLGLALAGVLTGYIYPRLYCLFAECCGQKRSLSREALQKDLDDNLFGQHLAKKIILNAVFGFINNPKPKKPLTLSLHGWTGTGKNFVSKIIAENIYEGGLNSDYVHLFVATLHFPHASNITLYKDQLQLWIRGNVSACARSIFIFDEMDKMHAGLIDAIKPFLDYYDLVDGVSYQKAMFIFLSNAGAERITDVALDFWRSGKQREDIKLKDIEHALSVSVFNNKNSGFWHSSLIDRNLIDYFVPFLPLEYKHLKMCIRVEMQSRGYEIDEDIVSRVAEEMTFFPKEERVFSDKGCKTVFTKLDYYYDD
Chain of Follistatin (Homo sapiens) (P19883 whole entry, looked up): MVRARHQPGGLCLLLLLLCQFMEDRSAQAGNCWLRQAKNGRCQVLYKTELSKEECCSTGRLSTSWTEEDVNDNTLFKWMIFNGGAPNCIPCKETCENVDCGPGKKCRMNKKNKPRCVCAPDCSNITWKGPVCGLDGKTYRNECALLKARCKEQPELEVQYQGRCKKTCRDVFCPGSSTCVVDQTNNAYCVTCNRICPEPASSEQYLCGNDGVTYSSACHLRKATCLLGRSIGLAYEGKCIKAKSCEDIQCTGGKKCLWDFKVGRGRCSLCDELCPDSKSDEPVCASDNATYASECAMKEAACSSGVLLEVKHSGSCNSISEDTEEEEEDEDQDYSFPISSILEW
Chain of Luciferin 4-monooxygenase (Photinus pyralis) (P08659 whole entry, looked up): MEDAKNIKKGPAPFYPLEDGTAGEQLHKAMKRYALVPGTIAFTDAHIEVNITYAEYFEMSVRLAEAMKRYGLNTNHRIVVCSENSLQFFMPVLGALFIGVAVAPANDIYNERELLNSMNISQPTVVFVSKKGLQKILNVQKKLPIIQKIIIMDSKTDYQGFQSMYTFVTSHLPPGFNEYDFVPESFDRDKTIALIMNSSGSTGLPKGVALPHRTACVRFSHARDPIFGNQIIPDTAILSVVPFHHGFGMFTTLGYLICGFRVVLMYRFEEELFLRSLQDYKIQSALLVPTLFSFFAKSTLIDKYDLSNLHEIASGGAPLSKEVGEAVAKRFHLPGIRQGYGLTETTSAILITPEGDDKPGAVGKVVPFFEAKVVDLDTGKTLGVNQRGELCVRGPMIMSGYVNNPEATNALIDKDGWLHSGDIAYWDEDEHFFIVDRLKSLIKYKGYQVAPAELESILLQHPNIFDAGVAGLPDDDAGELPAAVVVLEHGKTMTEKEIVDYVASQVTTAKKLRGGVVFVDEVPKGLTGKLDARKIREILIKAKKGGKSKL
Chain of Fibroblast growth factor 2 (Homo sapiens) (P09038 whole entry, looked up): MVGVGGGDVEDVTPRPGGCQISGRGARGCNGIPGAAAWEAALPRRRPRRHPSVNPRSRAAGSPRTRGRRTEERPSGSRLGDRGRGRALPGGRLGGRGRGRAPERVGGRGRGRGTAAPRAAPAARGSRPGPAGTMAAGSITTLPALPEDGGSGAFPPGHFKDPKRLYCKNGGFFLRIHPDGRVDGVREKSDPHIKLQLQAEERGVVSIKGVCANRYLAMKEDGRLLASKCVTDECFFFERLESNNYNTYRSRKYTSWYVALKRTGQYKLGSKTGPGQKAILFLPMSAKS

Structure (SMILES) | composite z-score [1] | composite z-score [2] | composite z-score [3] | composite z-score [4] | composite z-score [5] | composite z-score [6] | z-score [7] | composite z-score (Lefty1) | composite z-score [8] | z-score [9] | composite z-score [10] | z-score [11] | z-score [12] | z-score [13] | z-score [14] | composite z-score [15] | composite z-score [16] | composite z-score (Torsin-1A (Homo sapiens) [17]) | composite z-score (Torsin-1A (Homo sapiens) [18]) | composite z-score [19]
Cc1ccccc1C(O)C1C=CC2C(=O)N(c3ccccc3)C(=O)C2N1Nc1ccccc1F (stereo not given) | 2.08 | 1.22 | 0.622 | 1.06 | 1.01 | 0.624 | -0.932 | -0.245 | 1.15 | -0.782 (inactive) | 0.0624 | 0.198 (inactive) | -0.626 (inactive) | -1.09 (inactive) | -0.283 (inactive) | 1.14 | 0.0569 | 0.575 | 1.25 | -0.255
CC(C)CNC(=O)[C@@H]1c2ccccc2C(=O)N(C2Cc3ccccc3C2)[C@H]1c1ccc(CO)cc1 | 0.245 | 0.516 | -0.587 | 0.182 | 0.348 | 0.579 | 3.56 | -0.499 | -0.19 | -0.843 (inactive) | -0.0027 | -0.13 (inactive) | 0.92 (inactive) | 0.118 (inactive) | -0.748 (inactive) | -0.861 | -0.106 | -1.03 | 0.0877 | 0.436
CC(C)C[C@H]1NC(=O)[C@H](Cc2ccccc2)NC(=O)[C@@]23C(=O)N[C@@H](Cc4ccccc4)C2[C@H](C)[C@@]2(C)O[C@H]2C3/C=C/C/C=C\CNC1=O (stereo not given in full) | 0.701 | 0.475 | 0.899 | 0.315 | 0.927 | 1.01 | -0.000177 | 0.376 | 0.658 | -0.179 (inactive) | 0.116 | -1.29 (inactive) | 0.338 (inactive) | 0.67 (inactive) | 0.105 (inactive) | 0.494 | -0.0552 | 0.471 | 0.855 | 0.889
C=C(CC1([C@@H](NP(=O)(c2ccccc2)c2ccccc2)[C@H]2C[C@@H]2CCN(C(=O)OCC)S(=O)(=O)c2ccc(C)cc2)CC1)c1ccccc1 | 1.74 | 1.22 | 1.15 | 0.781 | 0.712 | -0.804 | 0.782 | -0.162 | 0.593 | 2.49 (inactive) | 0.302 | -3.37 (inactive) | 0.83 (inactive) | -0.196 (inactive) | 0.108 (inactive) | 1.27 | 0.199 | -0.423 | 0.0999 | -1.18
COCCOC(=O)N1C(=O)[C@@]2(c3cc(C#CC4=CCCCC4)ccc31)[C@H](c1ccccc1OCCO)N1[C@H](c3ccccc3)[C@H](c3ccccc3)OC(=O)[C@H]1[C@@H]2C(N)=O | 1.48 | 1.17 | 0.539 | 0.83 | 1.06 | 1.36 | -1.8 | 0.91 | -0.0974 | -1.74 (inactive) | 0.288 | -6.61 (inactive) | -1.73 (inactive) | -2.37 (inactive) | -1.6 (inactive) | 0.771 | -0.115 | 1.21 | 0.137 | 1.7
CCCC[C@@H]1C[C@H]1[C@@H](NC(=O)Cc1ccccc1)c1ccc(Cl)cc1 | 1.84 | 1.18 | 1.53 | 1.02 | 0.841 | -0.272 | -2.79 | -0.297 | 1.25 | 0.957 (inactive) | 0.545 | -3.44 (inactive) | 1.19 (inactive) | 0.962 (inactive) | 0.56 (inactive) | 2.32 | -0.0002 | 0.578 | 0.311 | -0.22
C[C@]1(C(=O)NCC(F)(F)F)c2ccccc2C(=O)N(Cc2ccc(OC(F)(F)F)cc2)[C@H]1c1ccc(CO)cc1 | 0.781 | 0.269 | 0.273 | 0.0709 | 1.13 | 0.358 | -0.274 | 0.369 | 0.314 | -0.219 (inactive) | -0.151 | -2.8 (inactive) | 0.382 (inactive) | 0.324 (inactive) | 1.3 (inactive) | 0.0803 | -0.128 | -0.906 | 0.7 | 0.31
